Measurements from article PMC5700166.
Residue numbers refer to the chain shown, from its start.

Columns and labels:
Test in all cases: protein-binding microarray (PBM); PBM: ~300 nM protein, 6 mM HEPES pH 7.8, 80 mM KCl, 0.5 mM EDTA, 0.5 mM EGTA, 6% glycerol, 35 ng/ul poly-dIdC, 1% milk, 1 h, room temperature; Ap Aiptasia and Nv Nematostella (sea anemones) / Co Capsaspora / Aq Amphimedon (sponge) / Dm Drosophila / Hu human; RHD is the Rel homology domain; high values mean tight binding
Details in all cases: dsDNA, one strand shown
[1] = molecular target: T1, GST-Ap-NF-kB RHD (Exaiptasia pallida (Aiptasia), UniProt A0A913YAJ5 2-422)
T1 sequence: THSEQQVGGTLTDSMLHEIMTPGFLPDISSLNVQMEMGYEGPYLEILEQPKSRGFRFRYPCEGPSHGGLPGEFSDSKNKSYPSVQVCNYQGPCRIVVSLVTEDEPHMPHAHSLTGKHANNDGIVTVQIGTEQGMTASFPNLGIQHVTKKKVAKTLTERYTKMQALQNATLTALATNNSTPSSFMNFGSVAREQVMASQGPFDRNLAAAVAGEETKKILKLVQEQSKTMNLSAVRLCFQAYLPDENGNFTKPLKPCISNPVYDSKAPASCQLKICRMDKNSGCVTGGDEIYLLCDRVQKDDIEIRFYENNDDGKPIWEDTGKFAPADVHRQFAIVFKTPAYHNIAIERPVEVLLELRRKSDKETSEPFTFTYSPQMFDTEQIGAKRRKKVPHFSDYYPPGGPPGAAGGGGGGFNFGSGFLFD

[2] = molecular target: T2, GST-Nv-NF-kB (Cys allele) (Nematostella vectensis, UniProt E5G601 2-411)
T2 sequence: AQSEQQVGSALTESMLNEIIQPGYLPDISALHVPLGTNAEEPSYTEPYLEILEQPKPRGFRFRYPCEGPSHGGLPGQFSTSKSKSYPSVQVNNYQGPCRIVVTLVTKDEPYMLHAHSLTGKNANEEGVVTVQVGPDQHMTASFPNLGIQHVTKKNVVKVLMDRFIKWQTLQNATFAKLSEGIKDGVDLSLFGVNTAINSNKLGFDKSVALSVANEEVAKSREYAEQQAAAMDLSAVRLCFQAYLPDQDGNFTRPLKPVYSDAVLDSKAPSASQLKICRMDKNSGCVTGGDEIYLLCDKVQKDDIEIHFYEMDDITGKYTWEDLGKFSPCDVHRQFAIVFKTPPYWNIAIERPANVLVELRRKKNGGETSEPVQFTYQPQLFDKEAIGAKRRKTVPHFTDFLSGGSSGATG

[3] = molecular target: T3, GST-Nv-NF-kB (Ser allele) (Nematostella vectensis, UniProt A7UNT2 2-411)
T3 sequence: T2 sequence with Q21R, C66S, S207N, E215Q, V217A, E225K, A268E, D399E

[4] = molecular target: T4, GST-Co-NF-kB (Capsaspora owczarzaki, UniProt F1ARL5 200-546)
T4 sequence: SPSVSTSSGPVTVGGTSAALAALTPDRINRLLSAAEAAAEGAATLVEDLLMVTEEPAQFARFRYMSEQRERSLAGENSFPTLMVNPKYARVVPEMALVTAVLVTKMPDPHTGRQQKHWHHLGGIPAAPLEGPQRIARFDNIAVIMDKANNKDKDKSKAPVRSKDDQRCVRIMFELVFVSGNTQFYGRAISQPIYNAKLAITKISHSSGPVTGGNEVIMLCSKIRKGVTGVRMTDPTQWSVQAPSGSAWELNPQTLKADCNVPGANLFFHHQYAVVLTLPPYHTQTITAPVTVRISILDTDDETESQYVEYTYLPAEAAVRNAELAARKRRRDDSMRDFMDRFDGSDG

[5] = molecular target: T5, GST-Dm-Relish (Drosophila melanogaster, UniProt Q94527 99-473)
T5 sequence: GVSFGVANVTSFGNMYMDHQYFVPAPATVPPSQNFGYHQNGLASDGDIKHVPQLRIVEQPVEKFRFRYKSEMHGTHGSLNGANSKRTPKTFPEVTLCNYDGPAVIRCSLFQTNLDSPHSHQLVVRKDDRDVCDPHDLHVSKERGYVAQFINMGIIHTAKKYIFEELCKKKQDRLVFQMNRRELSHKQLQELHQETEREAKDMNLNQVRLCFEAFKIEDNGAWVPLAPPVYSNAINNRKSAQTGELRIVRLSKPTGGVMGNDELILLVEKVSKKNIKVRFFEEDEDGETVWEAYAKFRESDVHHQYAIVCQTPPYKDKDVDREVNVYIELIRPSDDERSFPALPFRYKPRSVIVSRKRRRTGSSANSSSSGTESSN

[6] = molecular target: T6, GST-Aq-NF-kB (Amphimedon queenslandica, UniProt A9Y5G7 2-389)
T6 sequence: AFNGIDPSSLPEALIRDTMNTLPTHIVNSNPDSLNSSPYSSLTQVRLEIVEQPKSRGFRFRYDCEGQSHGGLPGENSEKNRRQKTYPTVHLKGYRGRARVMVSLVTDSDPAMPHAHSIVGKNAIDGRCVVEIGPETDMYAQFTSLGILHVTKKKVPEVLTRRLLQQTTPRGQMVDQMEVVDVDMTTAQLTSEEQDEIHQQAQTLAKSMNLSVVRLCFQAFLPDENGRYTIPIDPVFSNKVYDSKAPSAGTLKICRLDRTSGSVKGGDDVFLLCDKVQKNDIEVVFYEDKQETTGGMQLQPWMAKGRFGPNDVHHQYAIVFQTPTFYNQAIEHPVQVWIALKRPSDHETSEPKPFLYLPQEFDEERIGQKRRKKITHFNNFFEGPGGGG

[7] = molecular target: GST-Hu-p50 (Homo sapiens, UniProt P19838 7-356)
GST-Hu-p50, sequence (P19838 7-356): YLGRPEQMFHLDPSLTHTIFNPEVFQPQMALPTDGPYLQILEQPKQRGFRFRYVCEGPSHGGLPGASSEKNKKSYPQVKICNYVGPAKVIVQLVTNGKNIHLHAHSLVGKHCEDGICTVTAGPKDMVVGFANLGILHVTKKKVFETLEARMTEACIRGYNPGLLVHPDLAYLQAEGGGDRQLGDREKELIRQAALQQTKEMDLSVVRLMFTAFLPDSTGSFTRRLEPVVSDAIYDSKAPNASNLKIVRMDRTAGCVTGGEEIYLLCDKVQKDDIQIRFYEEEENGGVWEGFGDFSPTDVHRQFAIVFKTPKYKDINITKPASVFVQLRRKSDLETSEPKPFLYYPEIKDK

| Sequence | binding signal [1] | binding signal [2] | binding signal [3] | binding signal [4] | binding signal [5] | binding signal [6] | binding signal [7] |
| --- | --- | --- | --- | --- | --- | --- | --- |
| CCGATTAACATCAGTTTCCCCCATGATGTTAATCGGGTCTTGATTCGCTTGACGCTGCTG | 6.91 z-score | 6.51 z-score | 8.2 z-score | 10.6 z-score | 2.94 z-score | 5.09 z-score | 6.77 z-score |
| CCGATTAACATCACCGGGGATAGTGATGTTAATCGGGTCTTGATTCGCTTGACGCTGCTG | 3.55 z-score | 2.68 z-score | 3.34 z-score | 3.83 z-score | 2.1 z-score | 1.82 z-score | 2.98 z-score |
| CCGATTAACATCAGGACGTCCCCTGATGTTAATCGGGTCTTGATTCGCTTGACGCTGCTG | 7.08 z-score | 6.03 z-score | 4.26 z-score | 2.18 z-score | 5.29 z-score | 7.4 z-score | 4.57 z-score |
| CCGATTAACATCAGACAATCCCCTGATGTTAATCGGGTCTTGATTCGCTTGACGCTGCTG | 6.6 z-score | 7.1 z-score | 7.4 z-score | 2.24 z-score | 4.95 z-score | 5.98 z-score | 5.79 z-score |
| CCGATTAACATCAAGGGTGGGAATGATGTTAATCGGGTCTTGATTCGCTTGACGCTGCTG | 1.69 z-score | 1.84 z-score | 1.42 z-score | 2.88 z-score | 1.66 z-score | 2.63 z-score | 1.83 z-score |
| CCGATTAACATCACAACTTCCCCTGATGTTAATCGGGTCTTGATTCGCTTGACGCTGCTG | 6.77 z-score | 8.34 z-score | 9.8 z-score | 5.34 z-score | 6.89 z-score | 6.51 z-score | 6.13 z-score |
| CCGATTAACATCAAGTCCCCCCATGATGTTAATCGGGTCTTGATTCGCTTGACGCTGCTG | 5.62 z-score | 4.07 z-score | 3.94 z-score | 6.53 z-score | 4.21 z-score | 4.39 z-score | 3.78 z-score |
| CCGATTAACATCAACATTTCCCCTGATGTTAATCGGGTCTTGATTCGCTTGACGCTGCTG | 6.31 z-score | 8.45 z-score | 11.6 z-score | 8.45 z-score | 3.46 z-score | 5.86 z-score | 6.35 z-score |
| CCGATTAACATCAGGGGAAAAACTGATGTTAATCGGGTCTTGATTCGCTTGACGCTGCTG | 6.41 z-score | 8.02 z-score | 10.3 z-score | 9.24 z-score | 9.62 z-score | 6.72 z-score | 6.32 z-score |
| CCGATTAACATCACACAATCCCCTGATGTTAATCGGGTCTTGATTCGCTTGACGCTGCTG | 6.64 z-score | 6.65 z-score | 8.71 z-score | 2.94 z-score | 3.98 z-score | 4.86 z-score | 5.87 z-score |
| CCGATTAACATCATTTCCCTTGCTGATGTTAATCGGGTCTTGATTCGCTTGACGCTGCTG | 2.33 z-score | 3.78 z-score | 3.79 z-score | 1.62 z-score | 1.3 z-score | 3.29 z-score | 2.9 z-score |
| CCGATTAACATCAAGGGGGATTCTGATGTTAATCGGGTCTTGATTCGCTTGACGCTGCTG | 9.03 z-score | 8.85 z-score | 10.3 z-score | 4.93 z-score | 8.21 z-score | 7.13 z-score | 7.71 z-score |
| CCGATTAACATCACACATCCCCCTGATGTTAATCGGGTCTTGATTCGCTTGACGCTGCTG | 4.83 z-score | 4.4 z-score | 5.41 z-score | 4.17 z-score | 3.19 z-score | 3.87 z-score | 4.48 z-score |
| CCGATTAACATCAAATTACCCCCTGATGTTAATCGGGTCTTGATTCGCTTGACGCTGCTG | 6.8 z-score | 5.57 z-score | 6.77 z-score | 8.18 z-score | 4.33 z-score | 5.57 z-score | 5.08 z-score |
| CCGATTAACATCACAGAATCCCCTGATGTTAATCGGGTCTTGATTCGCTTGACGCTGCTG | 8.13 z-score | 8.87 z-score | 11.1 z-score | 3.42 z-score | 7.58 z-score | 6.21 z-score | 6.89 z-score |
| CCGATTAACATCAGGGGGACCCCTGATGTTAATCGGGTCTTGATTCGCTTGACGCTGCTG | 8.92 z-score | 5.39 z-score | 4.83 z-score | 4.63 z-score | 9.89 z-score | 8.54 z-score | 5.02 z-score |
| CCGATTAACATCAGGGGAATGCATGATGTTAATCGGGTCTTGATTCGCTTGACGCTGCTG | 5.82 z-score | 7.06 z-score | 7.76 z-score | 5.53 z-score | 3.2 z-score | 4.86 z-score | 5.41 z-score |
| CCGATTAACATCAGGGTTTCCCATGATGTTAATCGGGTCTTGATTCGCTTGACGCTGCTG | 3.12 z-score | 3.27 z-score | 2.81 z-score | 2.84 z-score | 8.13 z-score | 4.6 z-score | 2.14 z-score |
| CCGATTAACATCAGGGATATCCCTGATGTTAATCGGGTCTTGATTCGCTTGACGCTGCTG | 6.62 z-score | 6.52 z-score | 4.4 z-score | 3.18 z-score | 7.32 z-score | 7.89 z-score | 3.87 z-score |
| CCGATTAACATCAAATTCCCCCTTGATGTTAATCGGGTCTTGATTCGCTTGACGCTGCTG | 9.34 z-score | 10.3 z-score | 11 z-score | 8.93 z-score | 8.62 z-score | 8.5 z-score | 8.06 z-score |
| CCGATTAACATCACTATATTCCCTGATGTTAATCGGGTCTTGATTCGCTTGACGCTGCTG | 3.08 z-score | 3.16 z-score | 3.56 z-score | 3.19 z-score | 1.62 z-score | 2.6 z-score | 1.77 z-score |
| CCGATTAACATCAGGATTCTCCCTGATGTTAATCGGGTCTTGATTCGCTTGACGCTGCTG | 3.03 z-score | 4.71 z-score | 3.05 z-score | 1.79 z-score | 1.49 z-score | 6.5 z-score | 3.33 z-score |
